As usually defined, the inhibition is the change of the read-out against control, counted positive when it falls.

Each structure is given as a SMILES string. Several values for one entry are separate records, joined by “and”; a condition that tells them apart may be missing. Equal entries are not always repeated. The whole screen tested about 370,000 compounds, of which about 4,700 (1.3%) were called active.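 Rule for the calls: active = inhibition above the plate cutoff, the mean of all test compounds on that plate plus 3 SD (cut at about 35% in these data); inactive = the rest.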 For the sample, actives were picked, then their nearest neighbours and some compounds at random.

Drawing on PubChem BioAssay AID651821 (The Scripps Research Institute Molecular Screening Center, 2012), this text covers inhibition for 82 compounds.

This assay is described as follows: binders of r(CAG) RNA repeats, primary screen, biochemical, fluorescence (AID 651821).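 Note: 0% = DMSO alone and 100% = 100 µM mitoxantrone as full dye displacement; higher means more dye released from RNA so lower well fluorescence.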 The note with it: r(CAG) RNA repeat, TO-PRO-1 dye displacement fluorescence; at 3 µM; stronger effect = higher value.
Take `CC(=O)O[C@H]1CC[C@@]2(C)[C@@H](CC[C@@H]3[C@@H]2CC[C@]2(C)[C@@H](C(C)(C)O)C[C@@H]32)C1`: the inhibition is 5.36% (inactive).

Regarding `O=C(C1CCN(S(=O)(=O)c2ccc(Br)s2)CC1)N1CCN(C2CCCCC2)CC1`, the inhibition is -5.64% (inactive).

With `CC1CCN(c2ccc(C(=O)O)cc2NS(=O)(=O)c2ccc(Br)s2)CC1`, the inhibition was 33% (inactive).

As to `CCn1c2ccccc2c2cc(NC(=O)CSc3nnc(-c4ccccc4)n3-c3ccc(C)cc3)ccc21`, the inhibition was 11.4% (inactive).

`CCc1ccccc1OCC(=O)Nc1ccc(C)c(S(=O)(=O)N2CCCCCC2)c1`: the inhibition was 3.67% (inactive).

Take `COc1ccc(N2CCN(CCNS(=O)(=O)c3ccc(C(C)(C)C)cc3)CC2)cc1`: the inhibition is -0.11% (inactive).

Regarding `CCOC(=O)C1=CC[C@@H](c2ccccc2)N(S(=O)(=O)c2ccc(C)cc2)[C@H]1c1cccc(OC)c1`, the inhibition is 7.08% (inactive).

As for `Cc1ccc(S(=O)(=O)N(Cc2ccccc2)c2ccccn2)cc1[N+](=O)[O-]`, the inhibition is -3.84% (inactive).

With `Cc1nnc(SCC(=O)Nc2ccc(S(=O)(=O)Nc3ccc(Cl)nn3)cc2)s1`, the inhibition is 16.9% (inactive).

For the compound `CCOc1ccc(N(CC(=O)Nc2c(C)n(C)n(-c3ccccc3)c2=O)S(=O)(=O)c2ccc(Cl)s2)cc1`, the inhibition was 1.32% (inactive).

For the compound `O=C(Nc1cccc(F)c1)c1coc(=O)c(Br)c1`, the inhibition was 1.62% (inactive).

Take `CC(C)c1ccc(Nc2nnc(SCC(=O)c3nnc(-c4ccccc4)o3)s2)cc1`: the inhibition is 50.7% (active).

With `C=CCN=C1NC(c2ccccc2)C(C(=O)OC)=C(C)N1Cc1ccc(C(F)(F)F)cc1` (configuration not stated), the inhibition is 8.06% (inactive).

For the compound `NC(c1ccccc1)c1csc(NC(=O)Nc2cccc(C(F)(F)F)c2)n1` (configuration not stated), the inhibition is 42.2% (active).

For the compound `O=C(CSc1nnc(-c2ccncc2)n1-c1ccc(Cl)cc1)Nc1ccc(C(=O)O)cc1`, the inhibition was 3.19% (inactive).

Turning to `c1ccc(CN=C2Nc3ccccc3CS2)nc1`, the inhibition is -3.75% (inactive).

Regarding `Nc1ncnc2c1ncn2[C@@H]1O[C@H](C(=O)N[C@@H](CCc2ccccc2)C(=O)N2CCCN(Cc3cccs3)CC2)[C@@H](O)[C@H]1O`, the inhibition was 1.07% (inactive).

Take `O=C(O)Cn1cnc2c(NCc3ccccc3)ncnc21`: the inhibition was 2.28% (inactive).

On to `CN1CCN(S(=O)(=O)c2cccc(C(=O)Nc3cccc(S(N)(=O)=O)c3)c2)CC1`, for which the inhibition is 1.84% (inactive).

Turning to `CC(Oc1ccc2c(-c3ccccc3)cc(=O)oc2c1)C(=O)NC(Cc1c[nH]c2ccccc12)C(=O)O` (configuration not stated), the inhibition is 42.8% (active).

As for `O=c1cc(CN2CCN(S(=O)(=O)/C=C/c3ccccc3)CC2)c2ccc(O)cc2o1`, the inhibition is 40% (active).

With `Cc1[nH]nc2c1C(c1ccc(Br)cc1)NC2=O` (configuration not stated), the inhibition is 2.38% (inactive).

In the case of `O=C(C=CC(=O)Nc1ccc(F)cc1F)Nc1ccc(F)cc1F`, the inhibition was 0.56% (inactive).

In the case of `CCN1C(=O)/C(=C2/Sc3ccccc3N2CCCS(=O)(=O)O)SC1=S`, the inhibition is 51.4% (active) and 69.1% (active).

Regarding `C/C(Cc1ccccc1)=N\NC(=O)CNC(=O)c1cccc(Br)c1`, the inhibition was 1.32% (inactive).

With `O=c1[nH]c(-c2ccccc2)cn1C1CCN(Cc2ccc(-c3nc4ccc(F)cc4nc3-c3ccccc3)cc2)CC1`, the inhibition is 14.3% (inactive).

Turning to `CC[C@@H]1Cc2cc(O)ccc2C2=C1c1ccc(O)cc1C[C@H]2CC`, the inhibition was 6.76% (inactive).

As to `COc1ccc(-c2ccccc2C2Cc3nnccc3CN2C(=O)Nc2ccccc2)cc1` (configuration not stated), the inhibition is 8.81% (inactive).

As to `CCOC(=O)[C@]12CCCCC/C=C\1N(Cc1ccc(OC)cc1)C(=O)[C@H]2CC(=O)N1CCOCC1`, the inhibition is 4.38% (inactive).

For `Cc1ccc(CNC(=O)C2CCN(S(=O)(=O)c3ccc4nc5c(c(C(=O)O)c4c3)CC(C)CC5)CC2)cc1` (configuration not stated), the inhibition was 51.8% (active).

Regarding `O=C(c1cn(-c2ccccc2)nc1-c1cccnc1)N1CCN(S(=O)(=O)c2ccccc2F)CC1`, the inhibition is 3.83% (inactive).

In the case of `O=C(Nn1c(SCc2ccc([N+](=O)[O-])cc2)nc2ccccc2c1=O)c1ccc(F)cc1`, the inhibition is 25.7% (inactive).

Turning to `COc1ccc(NC(=O)CSCc2ccc([N+](=O)[O-])cc2)cc1OC`, the inhibition is -1.63% (inactive).

In the case of `COC(=O)C1=C(C)NC(=S)NC1c1ccc(OC)cc1` (configuration not stated), the inhibition is 1.6% (inactive).

Turning to `N#CC1(NC(=O)COC(=O)Cc2n[nH]c(=O)c3ccccc23)CCCCC1`, the inhibition is -1.83% (inactive).

As for `O=C(NC(Cc1c[nH]c2ccccc12)C(=O)O)/C(=C/c1ccco1)NC(=O)c1ccccc1` (configuration not stated), the inhibition is 20.3% (inactive).

Regarding `O=C1[C@@H](c2ccccc2)[C@@H](c2ccccc2)N1c1ccccc1`, the inhibition was 2.62% (inactive).

Turning to `COc1ccccc1C(=O)Nn1cnnc1`, the inhibition was -5.43% (inactive).

In the case of `CCc1nn(CCCC(=O)NC(C)c2ccccc2)c(=O)c2cc3occc3n12` (configuration not stated), the inhibition was -1.26% (inactive).

With `O=C(CCCOc1ccccc1)Nc1cccc(C(=O)O)c1`, the inhibition was 6.14% (inactive).

With `COc1ccc(C(=O)/C=C/c2ccc(-c3ccccc3)cc2)cc1CSCC(=O)O`, the inhibition was 63.2% (active).

Regarding `COc1ccc(CCNS(=O)(=O)c2ccc(Cl)s2)cc1OC`, the inhibition was -4.15% (inactive).

Turning to `Cc1ccc(Cn2c(SCC(=O)N/N=C/c3ccccc3OCC(=O)O)nc3ccccc32)cc1`, the inhibition is 50% (active).

For `Cc1ccc(C)c(-n2c(SCC(=O)O)nc3sc4c(c3c2=O)CCCC4)c1`, the inhibition is 27.1% (inactive).

Turning to `COC(=O)[C@]12C[C@H](CC(=O)NCc3cccc4ccccc34)C(=O)N(CCc3ccc(OC)c(OC)c3)C1=C[C@H](C1CCCC1)O[C@@H]2C`, the inhibition is 6.55% (inactive).

For `COc1ccc(OC)c(NC(=O)CSc2nc(N)c(-c3ccccc3)c(=O)[nH]2)c1`, the inhibition is 4.81% (inactive).

Turning to `COc1ccc(Br)cc1/C=N/Nc1ccc(S(=O)(=O)Nc2ccccc2C(=O)O)cc1[N+](=O)[O-]`, the inhibition is 70.1% (active).

For `CC(=O)OC12CCCN(C1)/C(=C/c1ccncc1)C2` (configuration not stated), the inhibition is 3.52% (inactive).

Take `O=C(c1ccncc1)N1CC[C@H]2[C@H](CCCN2Cc2ccc(F)cc2)C1`: the inhibition was -0.17% (inactive).

For the compound `COc1ccc(N2CCN(CCNS(=O)(=O)c3ccc(Cl)s3)CC2)cc1`, the inhibition is -0.11% (inactive).

On to `Cc1nc(C)c(-c2nnc(-c3cccc(S(=O)(=O)N(C)C)c3)o2)cc1C(=O)NN`, for which the inhibition was 10.6% (inactive).

Turning to `COc1ccc(NC(=O)CC2COc3ccccc3O2)c(OC)c1` (configuration not stated), the inhibition was -0.79% (inactive).

Turning to `Cc1ccc(S(=O)(=O)NC(=O)COc2ccccc2C)cc1`, the inhibition was 1.07% (inactive).

Regarding `C=CCn1c(SCC(N)=O)nnc1-c1ccccc1OC`, the inhibition is 2.58% (inactive).

Consider `COCCCNC(=O)C[C@H]1C[C@@]2(C(=O)OC)C(=C[C@H](C(C)(C)C)O[C@@H]2C)N(Cc2ccc3c(c2)OCO3)C1=O`, for which the inhibition was -0.27% (inactive).

For `CSc1ccc(/C=N/N2CCN(Cc3ccccc3Cl)CC2)cc1`, the inhibition was -3.03% (inactive).

As to `Cc1ccc(S(=O)(=O)N2CCN(C(=O)c3ccccc3-c3nc4ccccc4s3)CC2)c(C)c1`, the inhibition is -1.03% (inactive).

For `Cc1ccccc1S(=O)(=O)N1[C@@H](c2cccc(Cl)c2)C(C(=O)OC(C)(C)C)=CC[C@H]1c1ccc(Cl)cc1`, the inhibition is 3.52% (inactive).

`Cc1ccnc(NS(=O)(=O)c2ccc(NC(=O)c3oc4ccccc4c3C)cc2)n1`: the inhibition was 33.1% (inactive).

As to `CC(=O)Nc1nc2ncccn2c1-c1ccc(C(F)(F)F)cc1`, the inhibition is 0.83% (inactive).

For `COc1ccc(C(CNC(=O)c2cccc(S(=O)(=O)Nc3ccccc3Cl)c2)N2CCOCC2)cc1` (configuration not stated), the inhibition was 46.8% (active).

As for `COc1ccc(Cn2c(O)c(/C=C3/C=CC=N3)c(=O)[nH]c2=O)cc1`, the inhibition was 4.64% (inactive).

`Cc1ccc(Sc2cc(C(=O)c3ccccc3C(=O)O)ccc2[N+](=O)[O-])cc1`: the inhibition was 72.1% (active).

On to `Cc1ccnc(NS(=O)(=O)c2ccc(NC(=O)c3ccc(S(=O)(=O)N4CCOCC4)cc3)cc2)n1`, for which the inhibition was 12.3% (inactive).

For `COc1ccc2c(c1)CN1CN(CCc3ccccc3)S(=O)(=O)CC21` (configuration not stated), the inhibition is 3.05% (inactive).

On to `COc1ccc(-c2csc3ncnc(Oc4ccc5c(C)cc(=O)oc5c4)c23)cc1`, for which the inhibition is 0.56% (inactive).

Take `COC(=O)[C@]12C[C@H](CC(=O)NCCCN3CCCC3=O)C(=O)N(CCc3ccc(OC)c(OC)c3)C1=C[C@H](COCc1ccccc1)O[C@@H]2C`: the inhibition is 3.23% (inactive).

In the case of `COCc1c(C(=O)N/N=C(\C)c2ccncc2)nnn1-c1nonc1N`, the inhibition was -1.16% (inactive).

On to `Cc1cc(C)cc(OCC(=O)Nc2cc(NC(=O)COc3cc(C)cc(C)c3)cc(C(=O)O)c2)c1`, for which the inhibition was 61.8% (active).

Regarding `CC(Oc1cccc(Cl)c1)C(=O)Nc1ccc(S(=O)(=O)Nc2ncccn2)cc1` (configuration not stated), the inhibition is 8.9% (inactive).

In the case of `COC(=O)Cc1nnn2c1[C@H](C)[C@H](c1ccccc1[N+](=O)[O-])OCC2`, the inhibition was 2.71% (inactive).

In the case of `CC1(C(=O)NS(=O)(=O)c2ccc(Cl)cc2)CCN1C(=O)CC1CCCC1` (configuration not stated), the inhibition is 9.21% (inactive).

Take `CCOC(=O)N1CCN(C(=O)C[C@H]2C[C@@]3(C(=O)OC)C(=C[C@H](C(C)(C)C)O[C@@H]3C)N(Cc3ccc(Cl)cc3Cl)C2=O)CC1`: the inhibition is 7.87% (inactive).

Regarding `CCOc1ccc2sc(NS(=O)(=O)c3ccc(N)cc3)nc2c1`, the inhibition was 9.5% (inactive).

For the compound `COC(=O)Nc1ccc(S(=O)(=O)Nc2cc(OC)nc(OC)n2)cc1`, the inhibition was 1.9% (inactive).

For `CCCCCCCCN1C(=O)[C@@H](CC(=O)NCc2ccc(C)o2)C[C@@]2(C(=O)OC)C1=C[C@H](C(C)(C)C)O[C@@H]2C`, the inhibition is 1.42% (inactive).

`COc1cc(NC(=O)COc2ccccc2Cl)ccc1NC(=O)C(C)C`: the inhibition was -5.61% (inactive).

As to `Cc1ccc(-n2c(COc3ccccc3)nnc2SCC(=O)Nc2ccc3c(c2)OCCO3)cc1`, the inhibition is 7.21% (inactive).

`COC(=O)[C@@]12CCCCC3=C1N(CCC3)C(=O)[C@H]2CC(=O)NCc1cccc2ccccc12`: the inhibition was 3.84% (inactive).

As for `CC1CCCN(S(=O)(=O)c2ccc(C(=O)Nc3nnc(-c4ccncc4)o3)cc2)C1` (configuration not stated), the inhibition is 35% (active).

`Cc1ccc(OCCC(=O)Nc2ccc(S(=O)(=O)Nc3nccs3)cc2)cc1`: the inhibition was 36.9% (active).

On to `COc1ccccc1CSc1ncc(-c2ccc([N+](=O)[O-])cc2)[nH]1`, for which the inhibition was 6.09% (inactive).
